According to PubChem BioAssay AID652048 (National Center for Advancing Translational Sciences (NCATS), 2013):
“And” between values parts separate entries of the source, which are not always exact repeats. Identical values can stand only once. The whole screen tested about 410,000 compounds, of which about 2,400 (0.59%) were called active. This is one part of a sample in which actives are shown more often than they occur. Cut-off read from the data, not from the text of the source: active = max activation above about 30%; inactive = the rest. Where a structure was tested more than once in an assay, its records may differ in their call.

Target: D(3) dopamine receptor (Homo sapiens) (UniProt P35462)
Sequence (P35462 whole entry, looked up): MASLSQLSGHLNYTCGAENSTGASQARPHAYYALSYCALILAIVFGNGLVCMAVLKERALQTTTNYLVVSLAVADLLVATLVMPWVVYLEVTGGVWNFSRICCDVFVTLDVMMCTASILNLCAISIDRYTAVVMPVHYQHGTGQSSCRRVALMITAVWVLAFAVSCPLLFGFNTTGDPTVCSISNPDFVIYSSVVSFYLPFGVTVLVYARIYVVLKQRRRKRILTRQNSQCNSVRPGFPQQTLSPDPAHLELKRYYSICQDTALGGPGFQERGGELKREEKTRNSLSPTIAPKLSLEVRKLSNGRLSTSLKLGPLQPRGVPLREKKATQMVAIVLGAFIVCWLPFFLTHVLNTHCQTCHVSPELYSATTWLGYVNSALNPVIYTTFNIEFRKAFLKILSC
Assay: qHTS of D3 Dopamine Receptor Agonist: qHTS; note: 0% is about no effect
Conditions: D3R DiscoveRx beta-arrestin cells, luminescence, 90 min; stronger effect = higher value
How it was run: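 Agonist mode: compounds and dopamine controls were applied to plated cells for 90 min at 37 degrees C after an overnight attachment at 1500 cells/well. Luminescent read-out followed 30 - 60 minutes at room temperature with DiscoveRx detection reagent.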

Structure (SMILES) | max activation
COc1ccc(-c2nc3cnccn3c2NC2CCCCC2)cc1-c1cccc(Cl)c1 | 7.25% (inactive) and 47.9% (active)
CCc1ccc(NC(=O)CN2CCC(C(=O)c3ccc(OC)cc3)CC2)cc1 | -15.3% (inactive)
CNC(=O)c1[nH]cnc1C(=O)N[C@@H](CC(C)C)C(=O)OCc1ccccc1 | 15.1% (inactive)
CCC(=O)N1CCc2cc(Br)cc(S(=O)(=O)NCc3ccc(Cl)cc3)c21 | -15.3% (inactive)
CC(C)(C)OC(=O)N1CCC(c2c(C(=O)NCc3ccccn3)cnn2-c2ccc(F)cc2)CC1 | -0.963% (inactive)
COc1cccc(C(=O)N(Cc2cccc(Cl)c2)Cc2ccco2)c1 | -11.4% (inactive)
Oc1ccccc1-c1nc2ccc(Cl)cn2c1Nc1ccc2c(c1)OCCO2 | -2.82% (inactive)
CC(C)c1ccc(OCC(O)CN2CCN(c3ccccn3)CC2)cc1 (centres undefined) | 42.2% (active)
CC(=O)NC(=O)c1ccccc1O | -11.8% (inactive)
CC(=O)Nc1ccc(NC(=O)C2CCCN(S(=O)(=O)c3ccc4c(c3)CCCC(=O)N4)C2)cc1 (centres undefined) | 6.84% (inactive)
CCOc1ccc(CNC(=O)C2CCN(c3nnc(-n4cccc4CNc4ccc(C)cc4)s3)CC2)cc1OC | 1.82% (inactive)
CCc1nc2c(cnn2-c2ccc(C)cc2)c(=O)n1-c1ccc(C)cc1 | 0.0293% (inactive)
COc1cc2c(-c3ccc4c(c3)OCO4)c(-c3ccsc3)oc(=O)c2cc1OC | 30.4% (active)
Cc1c(O)cc2c(c1C)O[C@](C)(CCC[C@H](C)CCC[C@H](C)CCCC(C)C)CC2 | 13.3% (inactive)
CCOc1ccc(NS(=O)(=O)c2ccc(N)cc2)nn1 | -7.97% (inactive)
Nc1nc(/C(=C/CC(=O)O)C(=O)N[C@@H]2C(=O)N3C(C(=O)O)=CCS[C@H]23)cs1 | 4.45% (inactive)
C/C=C/C1=C(C(=O)O)N2C(=O)[C@@H](NC(=O)[C@H](N)c3ccc(O)cc3)[C@H]2SC1 | -0.123% (inactive)
CCOc1ccc(NC(=O)CN2CCN(CC(=O)Nc3ccc(OC)cc3)CC2)cc1 | 10.4% (inactive) and 34.5% (active)
Cc1cccc(N2CCN(C(=O)CCSCc3ccccc3F)CC2)c1C | -6.07% (inactive)
COC(=O)c1ccc2nc(-c3ccc(C)cc3)c(Cc3ccc(OC)cc3C)n2c1 | -2.45% (inactive)
COc1ccccc1N1CCN(c2ncnc3onc(-c4cccc(Cl)c4)c23)CC1 | 7.08% (inactive)
CCOC(=O)CSc1nnc(CNC(=O)c2cccs2)n1-c1cc(OC)ccc1OC | 6.63% (inactive)
COc1ccc(CCNc2ncnc3c2cnn3-c2ccc(C)cc2)cc1 | 11.8% (inactive)

Structure (SMILES) | max activation
Cc1ccc(C)c(N2C(=O)N(Cc3c(F)cccc3Cl)c3ccccc3S2(=O)=O)c1 | 64.6% (active)
O=C(Nc1ccc(O)cc1)c1ccccc1O | -0.0653% (inactive)
CCC1(C)CC(=O)NC1=O (centres undefined) | -5.68% (inactive)
COc1ccc(N2CCN(C(=O)CSCc3nc(-c4ccccc4Cl)oc3C)CC2)cc1 | 13.9% (inactive)
O=C(OCc1ccccc1)c1ccc(O)cc1 | 3.77% (inactive)
Cc1ccc(-c2nn(-c3ccccc3)cc2/C=C/C(=O)Nc2cccc(S(N)(=O)=O)c2)cc1 | 38.3% (active)
Cc1ccc(S(=O)(=O)N2CCCc3cc(NS(=O)(=O)c4cc(C)ccc4C)ccc32)cc1 | 7.92% (inactive)
CCC(=O)N1c2ccccc2CC1C(=O)N1CCN(c2ccccc2)CC1 (centres undefined) | 0.179% (inactive)
Cc1ccccc1Nc1nn2c(=O)c3ccc(C(=O)NCCc4ccc(Cl)cc4)cc3nc2s1 | 4.22% (inactive)
O=C1CC(c2nnc(Cc3ccc(Cl)cc3)o2)CN1c1ccccc1 (centres undefined) | 10.5% (inactive)
CCCc1c2oc(C(=O)O)cc(=O)c2cc2c(=O)cc(C(=O)O)n(CC)c12 | -9.91% (inactive)
COc1cc(Nc2nc(-c3ccc(OC)c(OC)c3)nc3ccccc23)cc(OC)c1 | -6.69% (inactive)
CO[C@H]1C=CO[C@@]2(C)Oc3c(C)c(O)c4c(O)c(c(/C=N/N5CCN(C)CC5)c(O)c4c3C2=O)NC(=O)/C(C)=C\C=C[C@H](C)[C@H](O)[C@@H](C)[C@@H](O)[C@@H](C)[C@H](OC(C)=O)[C@@H]1C | -16.3% (inactive)
CCOC(=O)c1sc(NC(=O)/C=C/c2ccc(C(C)C)cc2)c(C(=O)OCC)c1C | -9.68% (inactive)
CC1(C)[C@@H]2CC[C@@]1(C)[C@H](OC(=O)CSC#N)C2 | -0.173% (inactive)
CCc1ccc(S(=O)(=O)Nc2cc3c(cc2N2CCCCC2)n(C)c(=O)c(=O)n3C)cc1 | 33.6% (active)
OC(COc1cccc2ccccc12)CN1CCN(c2ccccn2)CC1 (centres undefined) | 66.5% (active)
CCc1ccc(S(=O)(=O)n2ccnc2)cc1 | 8.12% (inactive)
Cc1cc(OCC(=O)NCC(O)c2ccccc2)c2c(C)c(C)c(=O)oc2c1 (centres undefined) | 2.59% (inactive)
CCc1ccc(-n2c(=S)sc3c(=O)n(-c4ccccc4OC)c(=S)[nH]c32)cc1 | 0.277% (inactive)
O=C(O)CCC(=O)O | 17.7% (inactive)
CCc1nc2ccccc2n(CCOCCOCCn2c(=O)c(CC)nc3ccccc32)c1=O | 1.74% (inactive)
O=C1CCN(CCc2ccccc2)CCN1CCOc1ccccc1 | -27.1% (inactive)

Structure (SMILES) | max activation
Cc1ccc(CNC(=O)c2cccc3c2C(=O)c2ccc(N4CCC(C)CC4)cc2S3(=O)=O)cc1 | 54.8% (active)
O=C(/C=C/c1cccc(F)c1)NC1CC1 | 7.01% (inactive)
Cc1ccc(C)c(N2CCN(Cc3nnc(-c4ccccc4)o3)CC2)c1 | -22.5% (inactive)
Cc1c(C)n(Cc2ccc(Cl)cc2)c2ccc(C(=O)N3CCN(c4ccccc4F)CC3)cc12 | -3.88% (inactive)
CC(C)(C)OC(=O)N1CCC(c2c(C(=O)NCCc3ccsc3)cnn2-c2ccc(F)cc2F)CC1 | 6.51% (inactive)
O=C(CC[C@H]1O[C@@H](n2ccc(=O)[nH]c2=O)[C@H](O)[C@@H]1O)N[C@H](Cc1ccccc1)C(=O)NCCCN1CCCC1=O | -10.2% (inactive)
Cc1ccc(-c2ncc(Cl)cc2-c2ccc(S(C)(=O)=O)cc2)cn1 | 3.29% (inactive)
CCC(C)[C@@H](N)C(=O)O (some centres undefined) | 1.21% (inactive)
NC(=O)C1(N2CCCCC2)CCN(C(=S)Nc2ccc(Cl)cc2)CC1 | 32.5% (active)
COc1ccc(NC(=O)CCN2CCN(CCO)CC2)cc1 | 4.05% (inactive)
CCOc1ccc(NC(=O)C/C(C)=N/NC(=O)Cc2cccs2)cc1 | 5.68% (inactive)
CCN(CC)S(=O)(=O)c1ccc2c(c1)N(CC(=O)NCC(C)c1ccccc1)C(=O)CO2 (centres undefined) | -18.9% (inactive)
Cc1ccc(NC(=O)c2oc3ccc(S(=O)(=O)N4CCCCC4)cc3c2C)cc1Cl | -12.7% (inactive)
COc1ccccc1CNCc1ccc(C(=O)O)s1 | 6.32% (inactive)
Fc1ccc2[nH]c3c(N4CCSCC4)ncnc3c2c1 | 42.3% (active)
CO[C@]1(NC(=O)CSC(F)F)C(=O)N2C(C(=O)O)=C(CSc3nnnn3CCO)CO[C@H]21 | 4.38% (inactive)
O=C1CSc2ccc(S(=O)(=O)NCc3ccccc3)cc2N1 | -4.53% (inactive)
COc1ccccc1NC(=O)c1oc2ccccc2c1NC(=O)C(C)C | 2.74% (inactive)
CCOc1ccc(S(=O)(=O)c2cn(Cc3ccccc3)c3ccc(OCC)cc3c2=O)cc1 | 6.37% (inactive)
Oc1ccc(Cl)c2c1CCC2 | -6.75% (inactive)
O=C(c1ccco1)N1CCN(Cc2cccc(C(F)(F)F)c2)CC1 | 8.47% (inactive)
CCS(=O)(=O)N1CCC(N2CCN(c3ccccc3)CC2)CC1 | 64.6% (active)
COc1cccc(C2=CC(=O)C[C@H](c3ccc(OC)c(OC)c3)C2)c1 | -0.655% (inactive)

Structure (SMILES) | max activation
O=C(CCc1cn(Cc2ccc(F)cc2)c2ccccc12)NC1CCCCC1 | -6.69% (inactive)
CN(Cc1ccccc1)C(=O)c1cc2c(=O)n(C)c3ccccc3c2s1 | -16.8% (inactive)
CCCS(=O)(=O)c1ncc(Cl)c(C(=O)Nc2scc(-c3ccccc3)c2C(=O)OCC)n1 | -8.93% (inactive)
O=S(=O)(c1ccc2nc(NCc3ccccc3Cl)ccc2c1)N1CCCCC1 | -23.2% (inactive)
COc1ccc(N2CC(C(=O)NCCN3C(=O)S/C(=C\c4cccnc4)C3=O)CC2=O)c(OC)c1 (centres undefined) | 2.93% (inactive)
Cn1c(=O)[nH]c(=O)c2c1nc(Br)n2CCCCSc1nc2ccccc2o1 | 40.9% (active)
CC(C)Oc1ccc(CNC(=O)C2CCN(c3nc4ccccc4n(C)c3=O)CC2)cc1 | -5.52% (inactive)
CCC(=O)Nc1ccc2c(c1)nc(CCN1CCN(c3ccccn3)CC1)n2C | 38.1% (active)
CCN(C(=O)c1sc2cc(OC)ccc2c1Cl)c1ccccc1 | -6.98% (inactive)
COC(=O)c1ccccc1NS(=O)(=O)c1ccc2c(c1)CCCN2C(C)=O | -8.34% (inactive)
CC(C)=CCc1c(O)c(CC=C(C)C)c2occ(-c3ccc(O)cc3)c(=O)c2c1O | 84.1% (active)
COCCCNC(=O)CSc1nc2ccc(N3CCOCC3)cc2c(=O)n1CCc1ccccc1 | -3.98% (inactive)
COC(=O)C1CC2=C(CC(C)(C)CC2=O)N(c2ccccc2)C1=O (centres undefined) | 32.1% (active)
Cc1cccc(NC(=O)N2CCC(CN3CCc4ccccc4C3)CC2)c1C | -18.9% (inactive)
COc1ccc(-c2csc(-c3c(N)c(C(=O)c4ccc(OC)c(OC)c4)n4ccccc34)n2)cc1 | 4.7% (inactive)
O=C1c2cccc3cccc(c23)N1CN1CCN(c2ccccn2)CC1 | 7.73% (inactive)
Cc1ccc(NS(=O)(=O)c2ccc3c(c2)CC(=O)N3)cc1Cl | -10.2% (inactive)
COc1cccc(CNC(=O)C2CCC(CNS(=O)(=O)c3cccs3)CC2)c1 (centres undefined) | 2.62% (inactive)
CCCCN(CC)CCCNC(=O)c1nn(C)c2c1CS(=O)(=O)c1ccccc1-2 | 31.8% (active)
CCOc1cccc(NC(=O)c2ccc(F)c(S(=O)(=O)N(CC)c3cccc(C)c3)c2)c1 | 6.21% (inactive)
